GLD-1 TGE inh: GLD-1-TGE RNA interaction inhibition (C. elegans); Q17339; inhibition, % at 5.96 µM; purified GLD-1 + fluorescein TGE RNA, fluorescence polarization; actives 0.44% (n = 320,000);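 active means percent inhibition above a per-plate cutoff, the plate mean of test compounds plus 3 SD, cut at about 30% in these data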;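 further: 0% = DMSO wells with GLD-1 and probe and 100% = wells lacking GLD-1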
MCL1-BIM inh: disrupts human MCL1 binding to BIM-BH3 peptide | inhibition, % at 10.9 µM | GST-MCL1 / FITC-Bim-BH3 fluorescence polarization | AID 2057 | actives 0.68% (n = 320,000);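 active means inhibition above the mean inhibition of all tested compounds plus 3 SD, set per campaign, cut at about 40% in these data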;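 further: 0% = DMSO wells and 100% = unlabeled Bim-BH3 peptide control; higher means more loss of mP so more displacement of Bim peptide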
BCLXL inh: inhibitors of human Bcl-xL. GST-Bcl-xL / FITC-Bim BH3 peptide fluorescence polarization. inhibition, % at 10.9 µM. Q07817. AID 2129. actives 0.7% (n = 320,000);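 active means inhibition above the mean of all tested compounds plus 3 SD, cutoff set per campaign, cut at about 30% in these data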;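 further: 0% = DMSO wells and 100% = unlabeled Bim-BH3 peptide competitor; inhibitors lower millipolarization by displacing the labeled peptide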
MEX-5 binding: C. elegans MEX-5 TCR-2 RNA binding activity; Q9XUB2; MEX-5/FITC-TCR2 RNA binding, fluorescence polarization; stronger effect = lower value; activity score (negative = inhibition of binding), % at 10 µM; actives 0.38% (n = 300,000);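 active means inhibition past about -25% in most replicates, and total fluorescence under double the plate's negative control median, limit read from the data; inconclusive means replicates evenly split on the limit, or fluorescence at least double controls; inactive means too little inhibition in most replicates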;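 further: 0% = DMSO and -100% = 5 µM competing unlabeled TCR2 RNA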
E coli Lon inh: E. coli protease La inhibition | P0A9M0 | purified E. coli Lon protease, fluorescence polarization | inhibition, % at 7.94 µM | actives 0.42% (n = 360,000); in the data active means inhibition above about 13%, passing the limit was not always enough;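 further: 0% = enzyme with probe and DMSO and 100% = no enzyme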
Target sequence (P0A9M0 whole entry, looked up): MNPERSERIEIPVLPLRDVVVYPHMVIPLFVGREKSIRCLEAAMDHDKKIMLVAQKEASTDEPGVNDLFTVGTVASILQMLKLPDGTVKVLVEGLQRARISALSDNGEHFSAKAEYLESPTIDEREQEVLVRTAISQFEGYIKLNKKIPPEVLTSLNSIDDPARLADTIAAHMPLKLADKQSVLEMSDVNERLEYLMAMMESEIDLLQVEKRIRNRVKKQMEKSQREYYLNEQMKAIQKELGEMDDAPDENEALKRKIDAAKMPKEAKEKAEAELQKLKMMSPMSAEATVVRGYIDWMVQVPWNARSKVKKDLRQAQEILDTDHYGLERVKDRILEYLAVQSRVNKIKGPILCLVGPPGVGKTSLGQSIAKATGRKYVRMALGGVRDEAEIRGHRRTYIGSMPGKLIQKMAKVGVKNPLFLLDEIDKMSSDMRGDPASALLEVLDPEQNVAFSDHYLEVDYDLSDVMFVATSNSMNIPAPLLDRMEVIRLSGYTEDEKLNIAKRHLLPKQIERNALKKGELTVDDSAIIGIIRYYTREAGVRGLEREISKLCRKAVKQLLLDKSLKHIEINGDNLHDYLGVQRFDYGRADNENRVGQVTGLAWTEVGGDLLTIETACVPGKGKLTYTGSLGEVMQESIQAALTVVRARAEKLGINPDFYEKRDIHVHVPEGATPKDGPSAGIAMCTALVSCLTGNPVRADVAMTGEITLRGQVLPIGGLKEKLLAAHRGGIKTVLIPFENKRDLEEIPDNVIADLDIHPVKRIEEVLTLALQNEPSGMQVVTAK
BCLXL inh confirm: counter-screen for MCL1 inhibitors: confirmation of human Bcl-xL inhibitors; shares compounds with MCL1-BIM inh; GST-Bcl-xL / FITC-Bim BH3 peptide FP binding; inhibition, % at 10.9 µM; actives 54% (n = 1,700); AID 2166;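 active means inhibition above a cutoff equal to the mean inhibition of all tested compounds plus 3 SD, cut at about 30% in these data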;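 further: 0% = DMSO wells and 100% = unlabeled Bim BH3 control peptide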
MCL1 inh confirm: MCL1-BIM-BH3 interaction inhibition, confirmation; shares compounds with MCL1-BIM inh; GST-MCL1 / FITC-Bim-BH3 fluorescence polarization; inhibition, % at 10.9 µM; actives 61% (n = 1,700); AID 2168;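 active means inhibition above the average of all tested compounds plus 3 SD, cut at about 40% in these data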;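 further: 0% = DMSO wells and 100% = unlabeled Bim-BH3 control peptide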
* marks the source's active call; other numbers are inactive results; ? = inconclusive; · = no result given; + = active, no number. This is a sample that favours compounds with a hit; in the whole collection about 1.4% have one here.

SMILES	GLD-1 TGE inh	MCL1-BIM inh	BCLXL inh	MEX-5 binding	E coli Lon inh	BCLXL inh confirm	MCL1 inh confirm
CCOC(=O)C1(Cc2cccc(Cl)c2)CCCN(C(=O)c2cc(C)on2)C1 (stereo unspecified)	·	·	·	0.0	3.6	·	·
C=CCSC1=N/C(=C\C=C\c2ccco2)C(=O)S1	0.2	47.1*	12.9	-0.1	-8.0	2.5	26.7
CC(=O)N1N=C(c2ccc(Cl)cc2)CC1c1ccco1 (stereo unspecified)	-0.3	40.4*	4.5	1.5	7.6	4.5	6.2
CC(C)Cc1cc(C(=O)O)n[nH]1	-2.2	-10.1	-6.4	-4.8	-6.9	·	·
Cc1cc(C)cc(N(CCC#N)C(=O)COC(=O)c2ccc(OCc3c(C)noc3C)cc2)c1	6.6	1.8	2.1	1.7	-1.9	·	·
CN(Cc1nc2ccccc2c(=O)[nH]1)C(=O)c1ccc(NC(=O)CSc2nnnn2C)cc1	4.8	44.2*	0.6	·	-3.9	1.4	-0.4
COc1cc(CN2C[C@@H](CO)O[C@@H](n3cnc4c(NCCN(C)C)ncnc43)C2)cc(OC)c1OC	·	·	·	·	-3.0	·	·
Cc1nnc(SCC(=O)Nc2sccc2C#N)s1	8.4	53.2*	28.5	1.0	-5.7	20.5	22.5
COc1ccc(-c2cc3c(c4c2ccn4C)C2CCC3C2)cc1OC (stereo unspecified)	·	·	·	·	-7.5	·	·
O=C1c2cccc3c(N4CCCCC4)ccc(c23)C(=O)N1c1ccccn1	161.2*	171.9*	122.4*	-68.8*	10.2	154.1*	179.1*
O=[N+]([O-])c1ccc(/C=N/n2cnc3ccccc32)s1	7.1	72.1*	52.0*	-41.3*	-4.2	71.2*	76.3*
C[n+]1cccc(NC(=O)c2ccccc2)c1	·	·	·	·	-4.4	·	·
CC1CCN(CC(=O)NCc2ccco2)CC1	0.6	67.6*	2.0	1.7	-9.1	6.2	-4.9
Cc1ccccc1C(=O)N1CCC[C@@H]1C(=O)N1CCC[C@H]1C(=O)NCc1ccncc1	·	·	·	·	-1.4	·	·
COC(=O)C1CSc2[nH]c(=O)sc2C1c1ccccc1 (stereo unspecified)	84.2*	118.6*	106.6*	-56.9*	19.0	88.0*	109.1*
COc1cc(-c2nc(-c3ccccn3)no2)cc(OC)c1OC	1.7	41.4*	4.9	-1.4	-9.3	20.4	34.4
CCn1nc(C)c(/C=C2\CCCC3=C2OC(N)=C(C#N)C3c2c(C)nn(CC)c2C)c1C (stereo unspecified)	52.9*	72.2*	76.4*	?	·	70.4*	84.7*
C=CCSc1nnc(NC(=O)CCN2C(=O)C3CC=CCC3C2=O)s1 (stereo unspecified)	76.7*	+	84.6*	·	-7.5	2.8	-4.9
COCCCNC(=O)/C(C#N)=C/c1c(N2CCN(c3ccccc3)CC2)nc2c(C)cccn2c1=O	23.2	98.5*	91.4*	-5.2	22.2	37.1*	40.8*
O=C(/C=C/c1ccco1)NC(=S)Nc1cccc(C(=O)O)c1	4.7	61.4*	37.1*	-34.4*	-11.0	30.8*	51.9*
CCCCCCCCOc1ccc(C2OC34CCCCC3C(C#N)(C#N)C2(C#N)C(=N)O4)cc1 (stereo unspecified)	107.0*	180.3*	157.3*	-87.2*	26.8*	107.4*	123.6*
CCN1C=CC2=C(C#N)C(N)C(C#N)(C#N)C(c3ccccc3C(F)(F)F)C2C1 (stereo unspecified)	76.3*	109.7*	105.8*	-32.5*	5.3	49.9*	63.6*
CCn1nc(C)c(C2C(C#N)=C(N)OC3=C2C(=O)CCC3)c1C (stereo unspecified)	4.0	-1.0	10.7	-2.0	0.2	·	·
O=S(c1cc(Cl)cc(Cl)c1O)c1cc(Cl)cc(Cl)c1O	·	·	·	·	-1.4	·	·
O=C(Nc1cccc(C(F)(F)F)c1)C1Cc2c(-c3ccco3)ccnc2O1 (stereo unspecified)	·	·	·	·	-5.0	·	·
SMILES	GLD-1 TGE inh	MCL1-BIM inh	BCLXL inh	MEX-5 binding	E coli Lon inh	BCLXL inh confirm	MCL1 inh confirm
Nc1nccc(N2CCCCC2)n1	·	·	·	·	-1.0	·	·
Cc1nn(-c2ccccc2)c(Cl)c1/C=N/O	0.1	119.4*	5.6	-2.6	-3.4	4.2	8.9
O=C(O)c1cccc2c1C(=O)c1ccc(N3CCCC3)cc1S2(=O)=O	80.2*	131.4*	112.4*	·	48.0*	103.7*	121.8*
COc1ccc(OC)c(NCCN2C(=O)c3ccccc3C2=O)c1	·	·	·	·	-0.7	·	·
COc1ccc(/C=N/N(C)C2=NS(=O)(=O)c3ccccc32)cc1	3.7	2.0	7.1	2.4	7.0	·	·
O=c1[nH]cnc2sc3c(c12)CN(Cc1ccccc1)CC3	-9.4	57.9*	72.7*	1.3	10.1	21.9	17.3
COCCCNC(=O)/C(C#N)=C/c1ccc(OCC(=O)O)c(OC)c1	7.0	56.8*	16.1	-10.2	-3.4	20.4	32.9
Nc1ccc2nc(CCCCCCc3nc4ccc(N)cc4[nH]3)[nH]c2c1	5.1	6.6	4.5	-2.1	-0.2	·	·
CC1CCN(c2ccc3c(c2)S(=O)(=O)c2cccc(C(=O)NCc4cccc(F)c4)c2C3=O)CC1	162.0*	68.4*	26.9	·	-85.9	-28.5	-52.1
CC(=O)c1ccccc1NC(=O)COC(=O)c1cc[n+]([O-])cc1	2.6	·	·	·	-9.7	·	·
CSc1ccccc1-c1nnc(-c2ccc(Cl)c(Cl)c2)o1	5.2	43.1*	8.2	-1.7	3.1	5.9	-6.6
Nc1ccc2nc(-c3ccccc3)c(-c3ccccc3)nc2c1	73.3*	59.7*	48.6*	-40.0*	13.1	63.5*	54.5*
N#CC1C(=O)NC(=O)C(C#N)C12CCCC2 (stereo unspecified)	·	·	·	·	-4.9	·	·
O=C(OCCO)c1c(C2=CCCCC2)oc2c1C(OCCO)CCC2 (stereo unspecified)	·	·	·	·	2.2	·	·
COc1cc2c3nnc(-c4ccc(F)cc4)c-3cn(Cc3cccc(C)c3)c2cc1OC	49.5*	99.3*	96.3*	?	-60.2	84.9*	90.1*
C[C@H](CO)N1C[C@H](C)[C@H](CN(C)C(=O)Nc2ccnc(N3CCOCC3)c2)OCc2cnnn2CCCC1=O	·	·	·	·	-1.9	·	·
C/C(=N\Nc1ncnc2sc(C)c(C)c12)c1ccccn1	25.1	100.5*	100.6*	?	-25.1	+	+
CC(C)c1ccc(C(=O)N2CCOCC2c2cc(C(=O)Nc3ccccc3)no2)cc1 (stereo unspecified)	·	·	·	·	5.0	·	·
COC(=O)[C@]12CCCCC=C1N(Cc1cccc3ccccc13)C(=O)[C@H](CC(=O)NCc1ccc(C)o1)C2	·	·	·	·	-17.3	·	·
CCN(CC(=O)Nc1c(F)cccc1F)C(=O)CSCc1ccc(C)cc1	·	·	·	·	-14.7	·	·

Bioassay records as filed in PubChem.
